The panel holds about 83,000 compounds, 20% with a hit somewhere; the sample as a whole holds those more often.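 A percent growth of 40 corresponds to 60% growth inhibition; 0 means no net growth; -100 means all cells died. Active threshold: below 10.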 A number with no mark means an inactive call. Active and inactive are the calls of the source.
Test system: TK-10 renal
Experiment: NCI-60 one-dose screen, 48 h (100 = growth as untreated, 0 = no growth, -100 = all killed)
Settings: 10 µM unless noted

SMILES | growth
NS(=O)(=O)c1ccc(CCn2c(-c3ccc(C(=O)O)cc3)nc(-c3ccccc3)c2-c2ccccc2)cc1 | 102%
COc1ccc(/C=N\NC(=O)c2cnn(CC(O)c3ccccc3)c2N)cc1OCc1ccc(Cl)cc1 (centres undefined) | 101%
CNc1sc(S(=O)(=O)NC)nc1S(=O)(=O)c1ccc(C)cc1 | 95.5%
C=C(C)[C@@H]1CC[C@]2(C(=O)N3CCN(C)CC3)CC[C@]3(C)[C@H](CC[C@@H]4[C@@]5(C)CC[C@H](OP(=O)(OCC)OCC)C(C)(C)[C@@H]5CC[C@]43C)[C@@H]12 | 108%
NS(=O)(=O)c1ccc(Nc2nc(Nc3ccccc3)nc(N3N=C(c4ccc(Cl)cc4)CC3c3ccc(Cl)cc3)n2)cc1 (centres undefined) | 89.3%
COc1cc(C(C)=C(c2ccc(OCCN(C)C)cc2)c2ccc(OCCN(C)C)cc2)ccc1F | 97.8%
CN1CCN(c2ccc(Nc3nc(NCCCNS(=O)(=O)c4ccc(F)cc4)c4sccc4n3)cc2)CC1 | 140%
CCOC(=O)c1c(NC(=O)c2ccc(C(F)(F)F)cc2)sc2c(CN3CCN(C)CC3)c(O)ccc12 | -71.2% (active)
CC(O)c1cccc(/C(N)=N/C(N)=N/c2nc3ccccc3s2)c1 (centres undefined) | 133%
C#Cc1cc(C(=O)Nc2ccc(CNCCN3CCOCC3)c(C(F)(F)F)c2)ccc1C | 108%
COc1ccc(/C=N/NC(=O)CSc2nc(-c3cnccn3)cc(-c3cccs3)c2C#N)cc1 | 98.7%
Cn1cc(-c2nnc(N)nc2-c2c[nH]c3ccc(Br)cc23)c2cc(Br)ccc21 | 78.7%
COc1ccc2[nH]cc(-c3nc(N)nnc3-c3cn(C)c4ccc(Br)cc34)c2c1 | 54.3%
C#CCN(C)CCCOc1ccc(NCc2ccc(C(=O)NO)cc2)cc1Cl | -3.24% (active)
CCN(CC)c1ccc(/C=N/NC(=O)c2ccc(NS(C)(=O)=O)cc2)c(O)c1 | 47.9%
O=C(CCCCCCN1CC(=O)N2[C@@H](c3ccc(Cl)s3)c3[nH]c4ccccc4c3C[C@H]2C1=O)NO | 43.4%
CC1(C)CC[C@]23CC[C@]4(C)[C@H](CC[C@@H]5[C@@]6(C)CC[C@H](N)C(C)(C)[C@@H]6CC[C@]54C)[C@H]2[C@H]1OC3 | 135%
Cc1ccc(S(=O)(=O)NCCCNc2nc(Nc3ccc(N4CCN(C)CC4)cc3)nc3ccsc23)cc1 | 124%
N#Cc1nc(-c2ccccc2)oc1N1CCC(C2(C(F)(F)F)N=N2)CC1 | 116%
O=C(CCCCCCN1CC(=O)N2[C@@H](c3cccs3)c3[nH]c4ccccc4c3C[C@H]2C1=O)NO | 85.5%
O=C(CCCCCCNC(=O)C(O)(O)C(F)(F)F)Nc1nc2ccccc2s1 | -3.74% (active)
CNC(=O)c1cc(Oc2ccc3c(c2)sc2nc(-c4ccc(N(C)C)cc4)cn23)ccn1 | 77.2%
CC1=C(C)C(=O)C(Nc2cccc(C)c2)=C(Br)C1=O | 152%
CC(=C(c1ccc(OCCCN(C)C)cc1)c1ccc(OCCCN(C)C)cc1)c1ccc(Cl)cc1 | 96.5%
COc1cc(C(=O)c2cc(C(C)=O)c3cccc(C)n23)cc(OC)c1OC | 78.6%
C#Cc1nc(/C=C/CCCCCCC(=O)NO)cs1 | 31.6%
CCCCCc1ccc(S(=O)(=O)Nc2cc(-c3csc(N)n3)ccc2OC)cc1 | 113%
CCCc1cc2cc(-n3nc(CC)c4c3CC(C)(C)CC4=O)cc(NC3CCC(O)CC3)c2c(=O)[nH]1 (centres undefined) | 0.71% (active)
Cc1ccc(-c2cc3nc(C(Cl)Cl)nc(-c4ccc(S(=O)(=O)N(C)C)cc4)n3n2)cc1 | 107%

Reference: PubChem BioAssay (NCI)
